# High-throughput results: PubChem, several laboratories
# Rows were chosen to be rich in hits. Some 3.6% of all compounds tested hit in one or more screens of this group.
# LGR2 inh – blocks bursicon-induced cAMP signaling via Drosophila LGR2 | HEK293 LGR2, CRE-luciferase, bursicon-stimulated, 4 h | inhibition, % at 9.99 µM | 380,000 compounds, 0.35% hits;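 active = drop in luminescence signal, shown as inhibition above about 50% in the replicate tests, limit read from the data, passing the limit was not always enough; inconclusive = probably only some replicates passing the limit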;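 note: agonist challenge used bursicon conditioned medium at about half maximal strength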
# Peg3 prom inh – reduces Peg3 promoter-driven luciferase expression in HeLa | 360,000 compounds, 1.7% hits | inhibition, % at 20 µM | HeLa PEG-Prom luciferase reporter, luminescence, overnight;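 active = inhibition of at least 50% at 20 µM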
# Mdm2 MdmX PPI – inhibitors of human Mdm2/MdmX interaction. O15151+Q00987. SaOS-2 split-luciferase Mdm2/MdmX complementation, luminescence. inhibition, % at 8 µM. 330,000 compounds, 3% hits. AID 485346;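 active = inhibition of at least 50% at 8 µM in the primary screen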
# CF NFkB block – blocks PAF-induced NF-kB reporter in cystic fibrosis cells | KKLEB NF-kB-GFP reporter, GFP fluorescence overnight | inhibition, % at 5 µM | 360,000 compounds, 0.86% hits;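 active = at least 50% inhibition at 5 µM, scaled per plate between neutral and stimulator controls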;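 note: PAF is a Pseudomonas aeruginosa culture filtrate used as stimulus; plate controls were PAF-stimulated DMSO wells for no effect and unstimulated DMSO wells for full effect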
# KKLEB tox – counter-screen for CF NF-kB inhibitors: cytotoxicity; KKLEB CF airway cells viability, ATPlite luminescence, overnight; active compounds read low; cells stimulated with P. aeruginosa culture filtrate; 360,000 compounds, 0.36% hits; AID 602141; activity change (cytotoxicity), % at 5 µM;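 active = corrected activity change at or below -50% at 5 µM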
# HSP90 inh – HSP90 refolding inhibition in rabbit reticulocyte lysate | luciferase refolding luminescence, 3 h | inhibition, % at 5.6 µM | 290,000 compounds, 0.91% hits;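 active = inhibition above the screen-wide mean plus 3 SD, computed separately per campaign, cut at about 16% in these data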;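 note: 0% = DMSO wells and 100% = 60 µM geldanamycin wells; inhibitors lower the luminescence because luciferase stays unfolded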
# HSP90 confirm – confirmation of HSP90 inhibitors; shares compounds with HSP90 inh; rabbit reticulocyte lysate, luciferase refolding luminescence, 3 h; inhibition, % at 5.9 µM; 2,300 compounds, 64% hits; AID 1846; in the data active = inhibition above about 18%;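 note: 0% = vehicle wells and 100% = reference inhibitor wells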
# luciferase ctr – counter-screen for HSP90 inhibitors: inhibitors of firefly luciferase. shares compounds with HSP90 inh. purified native firefly luciferase, luminescence. inhibition, % at 5.9 µM. 2,300 compounds, 48% hits. AID 1847;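 active = inhibition above the mean inhibition of all tested sample wells plus 3 SD, cut at about 10% in these data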;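 note: 0% = DMSO with luciferase and 100% = wells lacking luciferase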
# Target sequence (P08659 whole entry, looked up): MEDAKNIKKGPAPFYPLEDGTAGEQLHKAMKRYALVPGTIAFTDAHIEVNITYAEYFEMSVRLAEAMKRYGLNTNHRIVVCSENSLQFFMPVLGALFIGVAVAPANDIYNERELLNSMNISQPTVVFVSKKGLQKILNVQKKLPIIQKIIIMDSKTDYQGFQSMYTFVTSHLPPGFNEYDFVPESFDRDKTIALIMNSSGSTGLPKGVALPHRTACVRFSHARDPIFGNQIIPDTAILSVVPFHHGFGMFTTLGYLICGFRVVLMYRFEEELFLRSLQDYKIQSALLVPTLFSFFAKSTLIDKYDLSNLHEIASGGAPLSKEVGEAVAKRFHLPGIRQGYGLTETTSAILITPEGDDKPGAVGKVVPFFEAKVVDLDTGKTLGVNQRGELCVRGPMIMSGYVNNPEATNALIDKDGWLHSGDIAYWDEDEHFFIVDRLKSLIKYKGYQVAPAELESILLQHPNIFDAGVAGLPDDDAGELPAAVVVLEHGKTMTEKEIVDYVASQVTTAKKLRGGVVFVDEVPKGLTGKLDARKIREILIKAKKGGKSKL
# Active calls of the source: *; u = inconclusive; x = no result given.
SMILES,LGR2 inh,Peg3 prom inh,Mdm2 MdmX PPI,CF NFkB block,KKLEB tox,HSP90 inh,HSP90 confirm,luciferase ctr
CNC(=O)c1[nH]cnc1C(=O)Nc1ccccc1,-32,-46,3,7,8,x,x,x
CC1=C(CC(=O)c2ccccc2)C(=O)c2ccccc2C1=O,x,-132,44,77*,-38,17*,10,-11
Clc1ccc(-c2cn3cc(Cl)ccc3n2)cc1,38,-59,-88,-28,-16,32*,55*,54*
CCCC(=NC(C)CC)C1=C(O)CC(c2ccccc2)CC1=O (configuration not stated),1,14,-3,14,1,24*,6,5
CC(=O)NCCN=Cc1sc2ccccc2c1O,x,-10,19,-10,7,20*,3,-8
CC(C)c1ccc(C(=O)Nc2ccc(CN3CCOCC3)cc2)cc1,-26,-59,-2,12,8,24*,19*,-10
COC(=O)c1sc(NC(=O)c2oc3ccccc3c2C)nc1C,x,-128,-46,-3,-1,55*,35*,-24
O=C(N/N=C\c1ccc(-c2ccccc2[N+](=O)[O-])o1)C1COc2cc3ccccc3cc2O1 (configuration not stated),-4,3,13,-15,14,22*,15,-4
O=C1Cc2ccccc2N1c1ccccc1,x,6,-52,-6,3,-1,x,x
O=C(C[C@H]1C=C[C@H](NC(=O)c2ccccc2)[C@H](CO)O1)Nc1ccc(-c2ccccc2)cc1,8,x,x,x,x,x,x,x
CC(=O)[C@@]1(O)CCC2C3CC[C@H]4C[C@@H](O)CC[C@]4(C)C3CC[C@@]21C (some centres not stated),10,4,-7,-22,17,x,x,x
O=C(O)CCNc1ccc(NCCC(=O)O)c2c1C(=O)c1ccccc1C2=O,11,10,11,-36,7,10,x,x
O=C(NCCc1nnc2ccc(NCc3ccc(Cl)cc3)nn12)c1ccccc1,1,3,14,2,-2,20*,1,-2
C=CCc1ccc(OCc2ccc(C(=O)OC)o2)c(OC)c1,x,-162,-108,-1,4,25*,55*,-23
Cc1ccc(-c2nc3cnccn3c2Nc2ccc3c(c2)OCO3)cc1,x,-13,6,28,-11,-2,x,x
CCC(=O)Nc1ccc2c(c1)C(=O)N(C)C[C@@H](OC)[C@H](C)CN(Cc1ccccn1)[C@H](C)CO2,2,x,x,x,x,x,x,x
S=C1NCCc2ccc(Cl)cc2C1c1ccccc1Cl (configuration not stated),x,18,4,2,3,6,x,x
Cc1cccn2c(=O)c(/C=C(\C#N)C(=O)NC3CCS(=O)(=O)C3)c(Oc3ccccc3Cl)nc12 (configuration not stated),-12,19,21,4,3,4,x,x
CC1=NN(c2cccc(C(=O)O)c2)C(=O)/C1=C\C=C\c1ccco1,-155,-36,4,6,2,-1,x,x
COc1ccc(C(=O)Nc2ccc3ccccc3n2)c(OC)c1OC,89*,-33,13,14,-52*,41*,68*,65*
COc1ccc(/C=N/Nc2ncccc2[N+](=O)[O-])c(OC)c1,66*,-59,-70,8,6,51*,70*,62*
Cc1ccc(C(=O)CSc2cnc3ccccc3n2)cc1C,-17,-143,48,34,0,37*,47*,29*
O=C(c1cc(-c2ccccc2Cl)on1)N1CCCC1,u,-132,-3,-17,-16,51*,55*,49*
CO[C@@H]1CN(C)C(=O)c2cc(NS(=O)(=O)c3ccccc3)ccc2OC[C@@H](C)N(Cc2ccccn2)C[C@@H]1C,10,x,x,x,x,x,x,x
COc1ccc(NC(=O)Nc2ccc3c(c2)C(=O)N([C@@H](C)CO)C[C@@H](C)[C@@H](CN(C)C(=O)Nc2ccc(C(F)(F)F)cc2)O3)cc1,12,x,x,x,x,x,x,x
SMILES,LGR2 inh,Peg3 prom inh,Mdm2 MdmX PPI,CF NFkB block,KKLEB tox,HSP90 inh,HSP90 confirm,luciferase ctr
CN1C(=O)c2cc(NC(=O)C3CCCCC3)ccc2OC[C@H]2O[C@H](CC(=O)NCCc3ccncc3)CC[C@H]21,-6,x,x,x,x,x,x,x
COc1cccc2cc(-c3csc(NC(=O)CCC(=O)NCCCN4CCC(C)CC4)n3)c(=O)oc12,-2,-109,-92,-18,-8,27*,2,-15
O=C1c2ccccc2C(=O)c2[nH]cnc21,9,-7,x,-26,2,-1,x,x
Cc1c(C(=O)O)cccc1-c1ccc(/C=C2/NC(=O)N(c3ccccc3)C2=O)o1,-51,-130,-2,16,8,33*,28*,-20
CCn1cc(C(=O)NCCCO)c(=O)c2cc(F)c(N3CCN(C)CC3)cc21,-5,-3,10,-16,1,0,x,x
CCc1nnc(NC(=O)CSc2nc(C)c3c(c2C#N)CCCC3)s1,23,-148,25,10,-14,21*,7,0
CCCc1nn(C)c(C(=O)Nc2ccccc2)c1Cl,31,-99,39,4,-2,36*,52*,54*
COc1ccc(C(=O)NCCn2cc(SCC(N)=O)c3ccccc32)cc1,3,-2,25,6,-13,74*,9,-9
COc1ccc(CN(C)C[C@@H]2OCCCC[C@H](C)Oc3ccc(NS(=O)(=O)c4ccc(C)cc4)cc3C(=O)N([C@@H](C)CO)C[C@@H]2C)cc1,-15,x,x,x,x,x,x,x
Cc1ccc(-n2c(C)cc(C(=O)COc3cccnc3[N+](=O)[O-])c2C)cc1,-38,36,43,-2,-22,3,x,x
Cn1nc(C(=O)Nc2ccc3c(c2)OCCO3)c2ccccc2c1=O,-25,-133,12,-23,8,x,x,x
O=C(c1cc(-c2ccc(Br)cc2)on1)N1CCOCC1,-4,-274,-39,10,-2,19*,38*,29*
O=C(COC(=O)c1cc([N+](=O)[O-])ccc1Cl)NC1CCCC1,4,6,7,-11,-2,-4,x,x
c1ccc(-c2nc(-c3nccc4ccccc34)oc2-c2ccccc2)cc1,60*,-198,-51,-7,-6,23*,28*,35*
COc1cc(N2Cc3ccccc3C2)ccc1C=O,-116,-112,-17,-24,-2,54*,40*,-7
Cn1c(C2CCCN2C(=O)OC(C)(C)C)n[nH]c1=S (configuration not stated),x,5,4,5,3,34*,-1,-4
Cc1[nH]nc2c1C1(CCN(C(=O)OCc3ccccc3)CC1)C(C#N)=C(N)O2,x,-16,7,1,-1,24*,7,4
O=C(NNc1nc2ccccc2o1)c1ccccc1,24,-20,-50,-5,-8,20*,28*,20*
CCc1nn2cc(-c3ccccc3)nc2s1,x,35,-46,-25,-31,65*,81*,73*
C[C@@H]1CN([C@@H](C)CO)C(=O)c2cccc(NC(=O)c3cnccn3)c2O[C@H]1CN(C)Cc1ccc(C(=O)Nc2ccccc2N)cc1,-9,x,x,x,x,x,x,x
C[C@@H]1CCCCO[C@@H](CN(C)S(=O)(=O)c2ccccc2)[C@H](C)CN([C@H](C)CO)C(=O)c2cc(NC(=O)C3CCCCC3)ccc2O1,-7,x,x,x,x,x,x,x
